Many of the other results were omitted from the sample, so hits are more common in it than they were.
Dicer inh: human Dicer pre-microRNA cleavage inhibition; z-score at 25 µM; actives 6% (n = 47,000); cat-ELCCA pre-miR-21 Dicer processing, chemiluminescence; active compounds read high; AID 1347074; in the data active = z-score above about 3, passing the limit was not always enough;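 note: plate controls were vehicle for no effect and no enzyme for full effect; higher signal means more uncleaved substrate so more Dicer inhibition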
* hit, by the source's call.

SMILES	Dicer inh
Nc1c(C(=O)Nc2cccc(Cl)c2)sc2nc3c(c(-c4cccnc4)c12)CCC3	-0.4
COc1ccc(OC)c(CN2CCN(Cc3ccncc3)CC2)c1	13.3
CC(N)(Cc1cccc(O)c1)C(=O)O (centres undefined)	0.64
CC(C)C(NC(=O)OCC1c2ccccc2-c2ccccc21)C(=O)O (centres undefined)	-1.29
CC(C)(CO)NC(=S)Nc1cccc(F)c1	-0.02
C=CCN1C(=O)C(O)(CC(=O)c2cccs2)c2cc(Br)ccc21 (centres undefined)	1.36
CCC(CO)Nc1nc2c([nH]1)c(=O)n(C)c(=O)n2C (centres undefined)	0.58
CCN1CCc2nc(N)oc2CC1	-1.78
COc1cccc(C2Nc3c(C)cccc3-c3cc(C)nn32)c1OC (centres undefined)	0.22
Clc1ccc(OCc2nn3c(-c4ccccc4)nnc3s2)cc1	1.7
COc1ccc(C(Nc2ccccn2)c2ccc3ccc(C)nc3c2O)cc1OC (centres undefined)	0.29
CC(C)(C)S(=O)(=O)Cc1nc(-c2ccc(C(F)(F)F)cc2)cs1	-1.21
CN(C)C(=O)c1ccc(-c2cc(C(F)(F)F)nn2C)s1	-0.27
CCCCCc1ccc(C(=O)CC2(O)C(=O)Nc3ccc(Br)cc32)cc1 (centres undefined)	1.28
CC1(C)COC(c2ccccc2COC(=O)c2ccc(C(C)(C)C)cc2)=N1	-0.15
COc1cccc2c1OC(C(C)C)N1N=C(c3cc(C)ccc3O)CC21 (centres undefined)	2.25
Cc1ccc(C2=NN3C(C2)c2ccccc2OC3c2ccncc2)cc1 (centres undefined)	6.88*
Cc1ccc2oc(C(=O)O)cc(=O)c2c1	2.48
Oc1c(C(c2ccc(F)cc2)N2CCCCC2)ccc2cccnc12 (centres undefined)	3.71*
O=[N+]([O-])c1c(Nc2cccc(C(F)(F)F)c2)ncnc1Nc1cccc(C(F)(F)F)c1	-0.15
Fc1cccc(CN2CCN(Cc3ccco3)CC2)c1	3.48*
CC(C)(C)c1ccc(-c2nc(O)c(CC(=O)O)s2)cc1	0.14
Cn1c(CNc2nc3ccccc3n2CCN2CCCCC2)nc2ccccc21	-0.42
COc1ccc(NS(=O)(=O)c2ccc3c4c(cccc24)C(=O)N3)cc1	0.18
COc1ccc(C2c3c(oc4ccccc4c3=O)C(=O)N2c2ccc(C)cn2)cc1OC (centres undefined)	1.64
SMILES	Dicer inh
COC(=O)CCCN1C(=O)c2cccc3cccc(c23)C1=O	3.6*
S=C(NCc1ccco1)Nc1cccc2ccccc12	-0.95
COC(=O)c1scc2c(Oc3ccc(Cl)cc3)cc(C(F)(F)F)nc12	-1.15
C(=N\NC1=NCCN1Cc1ccccc1)/c1ccc2c(c1)OCO2	0.16
N#Cc1c(NC(=O)COc2ccc(Cl)cc2)sc2c1CCCC2	-0.23
COc1ccc2c(c1)c(=O)oc1cc3occ(-c4ccc(C)cc4)c3cc12	-1.04
CCc1ccc(C2c3c(oc4ccc(F)cc4c3=O)C(=O)N2c2nc(C)c(C(=O)OC)s2)cc1 (centres undefined)	1.14
CCOC(=O)c1c(C)nn(-c2ccc(NS(=O)(=O)c3ccc(OC)cc3)cc2)c1C	-1.32
CCOC(=O)c1c(NC(=O)CC)sc(C)c1C	0.24
CC1(C)Cc2ccccc2C(C(=O)c2ccccc2)=N1	2.08
O=C(O)c1ccc(-n2nnnc2SCc2ccccc2Br)cc1	0.34
COC(=O)c1cc(=O)n2c(c1C(=O)c1cccs1)SCC2	6.85*
Cn1c(=O)c2c(-c3ccccc3)n(-c3ccc(N)cc3)cc2n(C)c1=O	-2.63
O=C(Cc1ncon1)Nc1ccc(F)c(Cl)c1	-2.38
CN(C)c1ccc(Nc2nc(-c3cccs3)cs2)cc1	-1.04
Nc1ccccc1Sc1nc(-c2ccccc2N)ccc1[N+](=O)[O-]	-1.15
C=CCOc1ccc(/C(O)=C2/C(=O)C(=O)N(CCCOC)C23C(=O)N(C)c2ccccc23)cc1 (centres undefined)	3.56*
COc1ccc2ncc(-c3ccc(Cl)c(C)c3)nc2c1	-0.59
O=c1[nH]nc(-c2ccc(Cl)cc2)c2ccccc12	-1.42
Cc1ccc(Nc2ncnc3ccccc23)c(C)c1	-0.49
Cc1nnc2n1NC(c1ccc(Cl)cc1)C(C(=O)Nc1ccc(Br)cc1)S2 (centres undefined)	-0.11
COC(=O)c1sc(SC)c(C#N)c1-c1cccc(Cl)c1	37.2
O=C1c2ccc([N+](=O)[O-])cc2C(=O)N1CNc1ccc(Cl)cc1	2.09
COC(=O)n1c(=O)oc2cc(Cl)ccc21	1.38
O=c1oc(-c2ccc(Br)cc2)nc2ccccc12	3.02*
SMILES	Dicer inh
CC1=CCC(C(=O)N(Cc2cccnc2)Cc2ccc(Cl)cc2Cl)C(C(=O)O)C1 (centres undefined)	0.73
O=C(CN1C(=O)c2ccccc2S1(=O)=O)NCCSCc1cccc(Cl)c1	-0.32
COC(=O)c1cncc(Br)c1	0.59
Cc1ccc2c(c1)C(=O)OC1(O)C3C4C=CC(C4)C3C(=O)N21 (centres undefined)	1.9
Cc1c(C2=NOC(O)(C(F)(F)F)C2)sc2ccc(Cl)cc12 (centres undefined)	-4.38
O=C1CC(c2ccco2)Cc2c1cnc1[nH]n(-c3ccccc3)c(=O)c21 (centres undefined)	-0.85
CC(/C=C/c1c[nH]c2ccccc12)=C\C(=O)O	-0.83
NC(=O)NC(=S)NC(=O)c1ccccc1Cl	-2.27
O=C(c1sc2ccccc2c1Cl)N1CCc2ccccc21	0.15
Cc1ccc(S(=O)(=O)Nc2nc3ccc(N)cc3s2)cc1	8.04*
CN(C)/C=C1\CCCc2ccccc2C1=O	3.43*
CCc1ccc(S(=O)(=O)Nc2ccc3oc4c(c3c2)CCCC4)cc1	2.13
CC1(C)CC(=O)c2cc(C(=O)NC3CCSC3=O)c(=O)n(-c3ccccc3)c2C1 (centres undefined)	-0.31
Cc1ccc2oc(-c3ccc(Br)cc3)cc(=O)c2c1	0.77
Cc1ccc(C(=O)Nc2cc(C#N)c3[nH]c4ccccc4n3c2=O)cc1	0.33
O=C(NCCO)c1cc2ccccc2c(=O)s1	3.79*
Cc1ccc(-c2cc(C(F)(F)F)n3nc(C(=O)O)cc3n2)cc1	1.96
Cc1ccccc1OCc1nc2c3c4c(sc3ncn2n1)CCCC4	0.77
O=C1Nc2ccccc2C1=Nc1ccc(Cl)cc1	0.92
C=CCOc1ccc(C2/C(=C(\O)c3ccc(F)cc3)C(=O)C(=O)N2Cc2cccnc2)cc1 (centres undefined)	0.56
O=C1C2ON(c3ccccc3)C(c3ccco3)C2C(=O)N1c1ccccc1 (centres undefined)	3.55*
COc1cc(CNCCSc2nnnn2C)ccc1OCc1ccc(F)cc1	-0.85
COc1ccc(O)c(C2=NN3C(C2)c2cccc(OC)c2OC3c2ccncc2)c1 (centres undefined)	6.23*
COc1ccc(S(=O)(=O)NCc2ccc3c(c2)OCO3)cc1OC	3.57*
COc1ccc(-c2nc(-c3ccc(C)cc3)no2)cc1OC	1.82
SMILES	Dicer inh
COc1ccc(-n2c(-c3cc(-c4ccccc4)sc3N)n[nH]c2=S)cc1	5.42*
Cc1ccc(NC(=S)Nc2cccc(Cl)c2)cc1NS(C)(=O)=O	0.22
C=CCNc1nc(C2(C)CC3(CC(COCCC(C)C)OC3=O)C(=O)O2)cs1 (centres undefined)	-0.14
C#Cc1cccc(NCN2C(=O)c3ccccc3C2=O)c1	3.09*
CC1CC(C)CN(c2ccc(S(N)(=O)=O)cc2[N+](=O)[O-])C1 (centres undefined)	-1.13
COc1ccc(C2C3=C(CCCC3=O)N=C3c4ccccc4C(=O)C32)cc1 (centres undefined)	8.65*
CC(C)CCN1CC(C)C(O)(c2ccccc2)CC1C (centres undefined)	0.56

Screening data (PubChem)
